Screening results deposited in PubChem by several laboratories.
NLRP3 yeast inh – NALP3 inhibition in yeast. Yeast reconstituted NLRP3/ASC/caspase-1, beta-gal luminescence, 24 h. inhibition, % at 10 µM. 0.39% of 330,000 active;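 active means inhibition of 50% or more; inactive means inhibition below 50%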;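 further: plate controls were induced DMSO wells for no effect and uninduced yeast grown without galactose for full effect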
tim23-1 inh – inhibits growth of tim23-1 mutant yeast | S. cerevisiae tim23-1 growth, BacTiter-Glo luminescence, 24 h | inhibition, % at 20 µM | 1.3% of 330,000 active;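 active means growth inhibition of the mutant yeast at or above 50%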;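 further: temperature-sensitive mutant grown at 25 °C; plate controls were DMSO-treated mutant yeast for no effect and medium wells lacking yeast for full effect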
SKKanGAS inh – blocks kanamycin growth of S. pyogenes SKKanGAS strain | BacTiter-Glo, 6 h | inhibition, % at 7.5 µM | 1.3% of 300,000 active;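 active means mean replicate score, as percent of positive control median, at least 50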;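 further: strain carries kanamycin resistance gene driven by streptokinase promoter and grows in 40 µg/ml kanamycin; loss of luminescence reflects streptokinase promoter inhibition or plain growth inhibition; 0% = median of DMSO wells and 100% = positive control at its reference dose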
TIM10 inh – growth inhibitors of TIM10 yeast strain. S. cerevisiae TIM10 strain growth, BacTiter-Glo luminescence, 24 h. inhibition, % at 10 µM. 1.4% of 330,000 active;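 active means inhibition of 40% or more at the single tested concentration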;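 further: wild-type TIM10 isogenic control strain grown at permissive 25 °C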
tim10-1 inh – tim10-1 yeast growth inhibition. S. cerevisiae tim10-1 ts strain growth, BacTiter-Glo, 24 h. 2.2% of 330,000 active. inhibition, % at 20 µM;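 active means inhibition of at least 40%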;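 further: mutant grown at 25 °C; 0% = DMSO wells with yeast and 100% = wells holding no yeast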
* = called active by the depositor. Hits are enriched below; roughly 4.6% of the tested compounds scored in any of these assays.

O=C(Nc1cccc(-c2csc(Nc3cccc(C(F)(F)F)c3)n2)c1)c1ccccc1 was read as NLRP3 yeast inh 17, tim23-1 inh 26, SKKanGAS inh 93*, TIM10 inh 30 and tim10-1 inh 26.
`CCCc1ccc(C#N)c(SC2CC(=O)N(c3ccc(OC)cc3)C2=O)n1` (configuration not stated) gave NLRP3 yeast inh 12, tim23-1 inh 10, SKKanGAS inh 8, TIM10 inh 10 and tim10-1 inh 6.
`CCC1=NN(C(=O)c2ccccc2O)C(O)(c2ccccc2)C1` (configuration not stated) gave NLRP3 yeast inh 23, tim23-1 inh 36, SKKanGAS inh 54*, TIM10 inh 21 and tim10-1 inh -15.
Screening COc1ccc(-c2cc(C(=O)N3CCOCC3)c3cc(C)ccc3n2)cc1 returned NLRP3 yeast inh 18, tim23-1 inh 32, SKKanGAS inh 1, TIM10 inh 17 and tim10-1 inh 34.
Cc1ccc(C(=O)OCC(=O)c2c[nH]c3ccccc23)cc1 was read as NLRP3 yeast inh 17, tim23-1 inh 18, SKKanGAS inh -3, TIM10 inh 15 and tim10-1 inh -3.
For CC1CN(C(=O)COC(=O)[C@@H](NC(=O)c2ccccc2Cl)C(C)C)CC(C)O1 (some centres not stated) the results were NLRP3 yeast inh -6, tim23-1 inh 18, TIM10 inh 3 and tim10-1 inh 6.
O=C(Nc1nnc(-c2ccccn2)o1)c1cccc(Cl)c1 was read as NLRP3 yeast inh -10, tim23-1 inh 9, SKKanGAS inh 83*, TIM10 inh -5 and tim10-1 inh 15.
For CC[C@]1(c2ccccc2C)ON(c2ccccc2C(F)(F)F)C1=O the results were NLRP3 yeast inh 10, tim23-1 inh 12, TIM10 inh -5 and tim10-1 inh -51.
For Clc1ccc(COn2c(-c3ccc(Cl)cc3)nc3ccccc32)cc1 the results were NLRP3 yeast inh 18, tim23-1 inh 7, SKKanGAS inh 52*, TIM10 inh 23 and tim10-1 inh 13.
For Cc1ccc(CSCc2nc3ccccc3[nH]2)cc1 the results were SKKanGAS inh 0.
Screening Cc1cc2oc(=O)cc(CNc3ccccc3F)c2cc1O returned NLRP3 yeast inh 7, tim23-1 inh 10, SKKanGAS inh 51*, TIM10 inh 30 and tim10-1 inh 4.
`CC1(C(=O)O)CCC(C(=O)NNC(=O)c2ccccc2O)C1(C)C` (configuration not stated) gave NLRP3 yeast inh -1, tim23-1 inh 7, SKKanGAS inh -9, TIM10 inh -5 and tim10-1 inh 20.
`CCOC(=O)c1c(NC(=S)NCCc2ccccc2)sc2c1CC(C(C)C)OC2` (configuration not stated) gave NLRP3 yeast inh 10, tim23-1 inh -3, SKKanGAS inh 101*, TIM10 inh 9 and tim10-1 inh 20.
Screening CCc1ccccc1Nc1nc(N)nc(COC(=O)c2c(C)noc2C)n1 returned NLRP3 yeast inh -8, tim23-1 inh 29, TIM10 inh 5 and tim10-1 inh 14.
Screening Cc1ccc(S(=O)(=O)N(C)CC(=O)NNC(=O)CCC(=O)c2ccc(F)cc2)cc1 returned NLRP3 yeast inh 17, tim23-1 inh -2, TIM10 inh -9 and tim10-1 inh -1.
`COc1cc(Cl)c(CNC[C@H]2O[C@@H](n3cnc4c(N)ncnc43)[C@H](O)[C@@H]2O)c(Cl)c1O` gave tim23-1 inh 15, TIM10 inh -18 and tim10-1 inh 0.
`Cc1ccc(N=Nc2c(N)n[nH]c2N)cc1` gave NLRP3 yeast inh 12, tim23-1 inh 3, SKKanGAS inh -3, TIM10 inh 5 and tim10-1 inh 4.
`CCCOc1ccc(C2C(C(=O)c3cc4ccccc4o3)=C(O)C(=O)N2c2cc(C)on2)cc1OC` (configuration not stated) gave NLRP3 yeast inh -6, tim23-1 inh 7, SKKanGAS inh 98*, TIM10 inh 9 and tim10-1 inh -6.
`O=S1(=O)c2ccccc2N=NN1Cc1ccc(Cl)c(Cl)c1` gave NLRP3 yeast inh 6, tim23-1 inh -3, SKKanGAS inh 13, TIM10 inh 14 and tim10-1 inh 28.
